The results in this text go back to PubChem BioAssay AID651789 (National Center for Advancing Translational Sciences (NCATS), 2012).

Inconclusive results are not listed. Calls of active or inactive are those of the source. Calls come from the whole dose curve; as a rule, active = well fitted inhibition curve with a large enough effect; inconclusive = small, poorly fitted or top-dose-only effect; inactive = no such curve, though single readings can be large or run the other way.
Potency is the fitted concentration of half-maximal effect.

The assay is described as follows: Acumen qHTS Assay for Inhibitors of the mTORC1 Signaling Pathway in WT MEF Cells: Hit Validation.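 For activity change, negative = inhibition: percent of cells above a cutoff set by 7.5 nM rapamycin treated wells.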 Note: nearly all actives have a fitted effect of over 60% in size. The conditions noted are these: Acumen imaging; series mostly up to 37.3 µM; activity change, negative = inhibition: at the top concentration. The source says: The mammalian target of rapamycin (mTOR) is an intracellular serine/threonine kinase Aberrant regulation of mTOR signaling plays a causative role in a number of human diseases, including cancer, benign tumors such as lymphangioleiomyomatosis (LAM) and Tuberous Sclerosis Complex (TSC), and metabolic diseases such as diabetes and obesity. This project aims to identify inhibitors of ribosomal protein S6 (rpS6) phosphorylation. The phosphorylation of rpS6 is a key event downstream of mTOR activation. The assay uses a phospho-specific antibody of phospho-rpS6 to detect inhibitors of mTOR activation. Mutations in the Tsc1 and Tsc2 genes are the underlying genetic lesions responsible for TSC, causing constitutive activation of the mTORC1 pathway and leading to profound effects on cell metabolism. Aberrant metabolism in cancer has recently received significant attention as a target to develop therapeutic agents in the treatment of cancer.1 As Tsc2-/- cells have lost the ability to respond to energy and growth factor deprivation, these cells are unable to properly down regulate cellular biosynthetic processes in response to metabolic stress, and are thus extremely sensitive to glucose deprivation-induced death.2 A central goal of this project is to explore the unique cell survival and metabolic properties of cells with Tsc1 or Tsc2 by screening for compounds that selectively target the Tsc2-/- MEFs by screening both Tsc2-/- and WT MEF cell lines. We hope to better understand these aspects of TSC physiology in order to exploit them for therapeutic benefit.
NIH Molecular Libraries Probe Production Centers Network [MLPCN]
NIH Chemical Genomics Center [NCGC]
Assay Submitter (PI): Blenis, John; Harvard University
For quantitative high throughput analysis of mTORC1 signaling, we developed a cell-based assay for immuno-fluorescence based detection of rpS6 phosphorylation on the Acumen Explorer that will be used a platform for the primary small molecule screen. Mouse embryonic fibroblasts (MEFs) are cultured in 1536-well plates using DMEM + 10% FBS. Twenty-four hrs after plating, test compounds (solubilized in DMSO) are delivered and incubated with the cells for 24 hrs at 37 degree Celsius. Following the incubation, media with compound is aspirated and the cells are fixed in 4% paraformaldehyde (PFA) containing PBS + 0.2% TX-100. Next, PFA is aspirated, cells are washed two times with PBS plus 0.2% TX-100 and the cells are blocked for 1 hr at room temperature (blocking buffer: LiCOR Blocking Buffer plus 0.2% TX-100). This is followed by aspiration and staining with Alexa-488 conjugated-phospho-rpS6 Ser235/236 antibody for 2 hours at room temperature (Cell Signaling Technology # 4803, 1:50 dilution in blocking buffer). Cells are washed two times with PBS plus 0.2% TX-100, and stained with 10 uM propidium iodide (PI) for 20-25 minutes for cell number measurement (1:500 dilution of Hoescht staining is also added for IN Cell imaging). The plates are scanned on the Acumen Explorer laser scanning instrument (TTP Labtech) using the 488nm laser for simultaneous excitation of the Alexa-488 and PI. […] Fluorescence emission from the PI stain is selected using a 575-640 nm band pass filter. The normalized phospho-S6 staining is calculated as the ratio of the integrated Alexa 488 intensity divided by the integrated PI intensity for the single concentration rapamycin control (7.5 nM) and DMSO columns. […] Inhibition of the pathway is defined based on the normalized phospho-S6 intensity in rapamycin treated cells. Active cells are defined as those with a normalized phospho-S6 staining above this threshold, and each treatment is reported as the % positive cells in the well, where thresholds are defined by selecting wells with the highest and lowest signal and differentiating between the % non-active and % active populations. In addition to the pathway specific phospho-S6 endpoint, the number of PI stained cells from the Acumen is recorded as a measure of cell viability. […]
As to `CCCC1=Nc2cc(C(=O)NCc3ccccc3)ccc2Sc2ccccc21`, the Potency was 2.61 µM (active). `Cc1c(C(=O)OC2CCC(C)CC2)[nH]c2c1C(=O)CC(c1ccc(F)cc1)C2` (stereo not given): the “activity change, negative = inhibition” value is -0.763% (inactive). The same measure, in the same setting: for `COc1ccc(OC)c(NC(=O)c2nnn(CC(=O)Nc3ccc(C(C)C)cc3)c2N)c1` the value was -1.53% (inactive); for `COc1ccc(/C=C/C(=O)Nc2ccc3nc(N4CCC(C)CC4)cc(C)c3c2)cc1OC`, -13.4% (inactive).

For `Cc1ccccc1CS(=O)(=O)c1ncc(Cl)c(C(=O)Nc2nnc(C(C)C)s2)n1`, the Potency was 11.7 µM (active). In the case of `Cc1nc2ccc(S(=O)(=O)CCC(=O)Nc3ccc(Cl)cc3)cc2s1`, the “activity change, negative = inhibition” value is -9.92% (inactive). The same measure, in the same setting: for `Cc1ccc(CNS(=O)(=O)c2cc(C(=O)Nc3cccc(C(F)(F)F)c3)ccc2F)cc1` the value was -27% (inactive).

On to `CCNC(=O)c1c(NC(=O)c2nc(S(=O)(=O)CC)ncc2Cl)sc2c1CCCC2`, for which the Potency was 0.585 µM (active).

For the compound `COc1cc(OC)c(NC(=O)Nc2ccc3c(c2)N(C)C(=O)c2ccccc2S3)cc1Cl`, the Potency was 5.21 µM (active).

Consider `CCc1ccc2ncc(S(=O)(=O)c3ccc(Cl)cc3)c(N3CCN(CC)CC3)c2c1`, for which the “activity change, negative = inhibition” value was 6.8% (inactive). With `COc1ccc2nc(NC(=O)c3nc(S(=O)(=O)Cc4ccccc4F)ncc3Cl)sc2c1`, the Potency was 13.1 µM (active). Regarding `COc1ccc(NC(=O)c2c(NC(=O)COc3ccccc3)sc3c2CCC(C)C3)cc1` (stereo not given), the “activity change, negative = inhibition” value was 38.3% (inactive). On the same count and under the same terms, the value for `COc1cccc(C(=O)Nc2ccc(-c3cc(C(F)(F)F)nn3-c3ccccc3)cc2)c1` was -20.9% (inactive). For the compound `CCN(CC)CCCNc1sc(S(=O)(=O)c2ccccc2)nc1S(=O)(=O)c1ccc(Cl)cc1`, the Potency was 16.5 µM (active).

In the case of `CC(C)(C)c1ccc(C(=O)Nc2nnc3n2CCS3)cc1`, the Potency was 8.26 µM (active). As for `Cc1cccc(-c2nc3c(cnn3-c3ccccc3)c(=O)n2-c2ccc(Br)cc2)c1`, the “activity change, negative = inhibition” value was -27.2% (inactive).

Consider `CCSc1oc(-c2ccc(F)cc2)nc1S(=O)(=O)c1ccc(C)cc1`, for which the “activity change, negative = inhibition” value is -16.5% (inactive). For `Cc1cccc(NC(=O)c2c(NC(=O)C(F)(F)F)sc3c2CCCCC3)c1`, the “activity change, negative = inhibition” value was -24.7% (inactive). As for `CCN(CC)CCn1c(=N)n(CCOc2ccccc2Cl)c2ccccc21`, the Potency was 9.27 µM (active). As to `Cc1ccc(S(=O)(=O)Nc2ccc3c(c2)c(C(=O)OC(C)C)c(C)n3S(=O)(=O)c2ccc(C)cc2)cc1`, the “activity change, negative = inhibition” value is 0.763% (inactive).

Consider `CCS(=O)(=O)c1ncc(Cl)c(C(=O)N(Cc2ccccc2)Cc2ccco2)n1`, for which the Potency was 3.29 µM (active). In the case of `CCCS(=O)(=O)c1c(S(=O)(=O)CCC)c2cc(C(C)(C)C)ccn2c1C(=O)c1ccc(OC)c(OC)c1`, the “activity change, negative = inhibition” value was -3.05% (inactive). In the case of `CCOc1ccc(S(=O)(=O)Nc2ccc(OC)c(Cl)c2)c2cccnc12`, the “activity change, negative = inhibition” value is -2.29% (inactive). Same read-out and setting: the value for `Cc1ccc(-c2noc(CCC(=O)N(C)c3ccccc3F)n2)cc1` was 10.4% (inactive).

For the compound `COc1ccc(C)cc1NC(=O)CSc1ccc(-c2ccccn2)nn1`, the “activity change, negative = inhibition” value is 4.03% (inactive). As to `CCN1C(=O)c2ccccc2Sc2ccc(NC(=O)Cc3ccc(OC)cc3)cc21`, the “activity change, negative = inhibition” value was 2.8% (inactive). Same read-out and setting: for `COc1ccc(S(=O)(=O)N(CCc2ccccc2)CC(=O)Nc2cccc(OC)c2)cc1` the value was 3.05% (inactive); for `Cn1nc(-c2ccc(OCC(=O)Nc3ccc(Cl)cc3)cc2)c2ccccc2c1=O`, -23.6% (inactive).

As to `COc1cc(C2CC(=O)Nc3cc4c(cc32)OCCO4)cc(Br)c1OC` (stereo not given), the Potency is 0.0521 µM (active). On to `CCCCN1C(=O)C(O)(c2c(C)[nH]c3ccccc23)c2cc(Br)ccc21` (stereo not given), for which the “activity change, negative = inhibition” value was -22% (inactive).

Take `COc1cc(C)ccc1OCCn1c(-c2ccc(Cl)cc2)nc2ccccc2c1=O`: the “activity change, negative = inhibition” value was 25.2% (inactive). Same read-out and setting: for `COC(=O)c1ccccc1NC(=O)Cn1c(=O)n(-c2ccc(C)cc2)c(=O)c2ccccc21` the value was -17.9% (inactive); for `CCCSc1oc(-c2ccco2)nc1S(=O)(=O)c1ccc(Br)cc1`, 4.58% (inactive); for `Cc1ccccc1CN1C(=O)C(O)(CC(=O)c2cccc(Br)c2)c2ccccc21` (stereo not given), 8.36% (inactive). On the same count and under the same terms, the value for `CCn1c2ccccc2c2cc(CN3CCN(Cc4ccc(Cl)cc4)CC3)ccc21` was 18.5% (inactive); that for `CCOc1ccc(C(=O)NCCc2sc(-c3ccc(C)cc3)nc2C)cc1` was 0.501% (inactive).

For the compound `CC(C)c1ccc(NS(=O)(=O)c2ccc3nc(-c4ccccc4)[nH]c3c2)cc1`, the “activity change, negative = inhibition” value was 6.87% (inactive). On the same count and under the same terms, the value for `CCOc1ccc(NC(=O)c2sc3nc4c(cc3c2N)CCCCCC4)cc1` was -9.68% (inactive). For the compound `CC(C)S(=O)(=O)c1oc(-c2ccc(F)cc2)nc1S(=O)(=O)c1ccc(F)cc1`, the Potency is 0.521 µM (active). The same measure, in the same setting: for `CCC1=Nc2cc(C(=O)NC3CCCC3)ccc2Sc2ccc(Cl)cc21` the value was 2.07 µM (active).
